# Laboratory results from PubChem BioAssay AID504339 (National Center for Advancing Translational Sciences (NCATS), 2011).
# In all, about 390,000 compounds went through this assay and about 17,000 (4.4%) were called active. A call without a number means that no potency is given here. About 8% were inconclusive and are not listed. The call rests on the fitted dose curve; in most records, active means well fitted inhibition curve with a large enough effect; inconclusive means small, poorly fitted or top-dose-only effect; inactive means no such curve, though single readings can be large or run the other way. For the sample, actives were picked, then their nearest neighbours and some compounds at random.
# Target: Lysine-specific demethylase 4A (Homo sapiens) (UniProt O75164)
# Assay: qHTS Assay for Inhibitors of JMJD2A-Tudor Domain; further: nearly all actives have a fitted effect of over 50% in size
# Settings: AlphaScreen JMJD2A-Tudor / H3K4me3 peptide binding; series mostly up to 114 µM
# Potency means the concentration at half of the fitted maximal effect.
# Lysine-specific demethylase 4A (Homo sapiens), sequence (O75164 whole entry, looked up, the tested form may be a part): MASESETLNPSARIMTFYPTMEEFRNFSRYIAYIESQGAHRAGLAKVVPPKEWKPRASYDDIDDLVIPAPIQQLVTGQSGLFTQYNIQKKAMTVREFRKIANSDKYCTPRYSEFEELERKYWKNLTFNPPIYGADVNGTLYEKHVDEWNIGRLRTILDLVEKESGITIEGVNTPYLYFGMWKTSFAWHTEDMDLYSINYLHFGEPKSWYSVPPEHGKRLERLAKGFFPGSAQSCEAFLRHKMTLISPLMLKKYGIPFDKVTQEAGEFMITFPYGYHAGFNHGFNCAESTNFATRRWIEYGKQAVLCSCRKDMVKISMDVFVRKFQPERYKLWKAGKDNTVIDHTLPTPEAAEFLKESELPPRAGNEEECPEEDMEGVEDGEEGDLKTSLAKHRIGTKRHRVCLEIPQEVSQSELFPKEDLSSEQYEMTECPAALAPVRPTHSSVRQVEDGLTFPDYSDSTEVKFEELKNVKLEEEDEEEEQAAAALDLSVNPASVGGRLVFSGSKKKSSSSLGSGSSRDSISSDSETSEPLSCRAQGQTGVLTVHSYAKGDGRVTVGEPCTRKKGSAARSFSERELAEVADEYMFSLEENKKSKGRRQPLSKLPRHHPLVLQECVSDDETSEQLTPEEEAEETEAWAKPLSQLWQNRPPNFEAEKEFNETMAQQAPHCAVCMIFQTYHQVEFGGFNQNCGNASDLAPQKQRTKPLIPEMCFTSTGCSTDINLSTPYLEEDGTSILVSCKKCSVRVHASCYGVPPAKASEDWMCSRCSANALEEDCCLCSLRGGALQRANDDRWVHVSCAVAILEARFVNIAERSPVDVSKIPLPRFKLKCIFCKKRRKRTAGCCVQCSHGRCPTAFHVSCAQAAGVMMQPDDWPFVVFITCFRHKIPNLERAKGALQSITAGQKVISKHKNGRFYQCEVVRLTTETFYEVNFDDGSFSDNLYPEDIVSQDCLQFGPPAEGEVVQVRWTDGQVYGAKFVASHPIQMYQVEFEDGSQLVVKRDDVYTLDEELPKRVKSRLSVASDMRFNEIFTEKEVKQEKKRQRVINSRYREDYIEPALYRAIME
row,Structure (SMILES),Potency
1,COc1ccccc1CN1CCC(CNC(=O)c2cnn(-c3cccc(Cl)c3)c2C2CCN(C(=O)OC(C)(C)C)CC2)CC1,inactive
2,COc1ccc(OC)c(Nc2nc(-c3ccc(O)c(O)c3)cs2)c1,10 µM (active)
3,COc1ccc(-c2nc3sc(CCNC(=O)C(C)(C)C)c(C)n3n2)cc1,inactive
4,Cc1ccc(S(=O)(=O)N2CCCC(C(=O)N3CCN(C)CC3)C2)cc1 (stereo not given),2.82 µM (active)
5,Cc1nc(SCC(=O)NC2CCCC2)[nH]c(=O)c1C,inactive
6,O=S(=O)(c1ccc2nc(NCc3ccccc3Cl)ccc2c1)N1CCCCC1,inactive
7,COc1ccc(-c2onc(C)c2C)cc1S(=O)(=O)NCc1cccs1,inactive
8,Cc1ccc(Oc2c(C(F)(F)F)oc3c(CN4CCCCC4)c(O)ccc3c2=O)cc1,inactive
9,COc1ccc(C2/C(=C(/O)c3ccc(OC(C)C)cc3)C(=O)C(=O)N2CCCN2CCOCC2)cc1 (stereo not given),inactive
10,COC(=O)c1ccccc1NC(=O)c1ccc(COc2ccccc2Cl)o1,inactive
11,Cc1cccc(N2CCN(C(=O)c3cccc(S(=O)(=O)N4CCc5ccccc5C4)c3)CC2C)c1 (stereo not given),inactive
12,Cc1sc2nc(CSCC(=O)NC3CCCCC3)[nH]c(=O)c2c1C,inactive
13,CCOc1cc(CNC(=O)c2sc3ncnc(N(C)C4CCCCC4)c3c2C)ccc1OC,inactive
14,COc1ccc(Cc2nnc(N/N=C/c3ccccc3O)[nH]c2=O)cc1OC,28.2 µM (active)
15,COc1ccc2nc(N3CCN(C(=O)c4ccc([N+](=O)[O-])o4)CC3)sc2c1,inactive
16,CCOc1cc(/C=N/NC(=O)c2cccc(S(=O)(=O)N3CCOCC3)c2)ccc1OCC(=O)N(C)C,inactive
17,COc1ccc(CN2CCN(Cc3cn(C)nc3-c3ccccc3)CC2CCO)c(C)c1C (stereo not given),inactive
18,O=C1CCCCN1CCCC(=O)N1CCCC(Nc2ccc(F)cc2)C1 (stereo not given),inactive
19,COc1cc(OC)cc(-c2c(-c3ccc(F)cc3)c3cc(-c4ccc5cc[nH]c5c4)ccc3n2C)c1,inactive
20,Cn1nnnc1Sc1ncnc2scc(-c3ccccc3[N+](=O)[O-])c12,inactive
21,CCCn1c2ccccc2c2cnn(CC(=O)N(C)c3ccccc3CC)c(=O)c21,inactive
22,CCc1ccc(NC(=O)c2cc3c(=O)n(Cc4cccnc4)ccc3nc2C)cc1,inactive

row,Structure (SMILES),Potency
1,Cc1c(CCNC(=O)c2ccc(C(F)(F)F)cc2)sc2nc(-c3ccc(F)cc3)nn12,inactive
2,COc1ccccc1NC(=O)CSc1oc(-c2ccco2)nc1S(=O)(=O)c1ccc(Br)cc1,inactive
3,COc1ccc([C@H]2CC(=O)C=C(c3ccc(CO)cc3)C2)cc1,28.2 µM (active)
4,CCOC(=O)NNc1cc(C(F)(F)F)ccn1,inactive
5,Cc1ccccc1NC(=O)Cn1c(=O)n(CCc2ccccc2)c(=O)c2ccccc21,inactive
6,N#Cc1c(C(F)(F)F)cc(-c2ccc(Cl)cc2)nc1SCC(=O)O,inactive
7,COc1ccc(-n2c(SCC(N)=O)nc3c(oc4ccccc43)c2=O)cc1,inactive
8,Cc1ccc2cc(CCNC(=O)c3c(-c4ccccc4Cl)noc3C)c(=O)[nH]c2c1,inactive
9,CCOC(=O)N1CCN(C(c2cccnc2)c2ccc3cccnc3c2O)CC1 (stereo not given),17.8 µM (active)
10,Cc1cc(C(=O)OCC(=O)NCc2ccco2)c(C)n1-c1ccccc1,56.2 µM (active)
11,O=C(Oc1ccc(-c2nc(-c3ccccn3)no2)cc1)c1ccccc1,inactive
12,COc1ccccc1CNC(=O)c1ccc(CS(=O)(=O)c2ccccc2)o1,inactive
13,CCOC(=O)c1ccc(NC(=O)Cn2cc(S(=O)(=O)Cc3ccccc3F)c3ccccc32)cc1,inactive
14,COc1cc(OC)cc(C(=O)NCCCn2ccnc2)c1,inactive
15,COc1ccc(/C=C(\C#N)C(=O)NCCCn2ccnc2)cc1,inactive
16,Cc1cccc(C)c1NC(=O)CSc1nc2c([nH]1)c(=O)n(C)c(=O)n2C,inactive
17,Oc1ccc2nc(Cc3ccccc3)[nH]c2c1,inactive
18,CCc1c(Nc2ccccc2C)nc(N)[nH]c1=O,inactive
19,CCN(CC)c1ccc(/C=N/Nc2nc(C)cc(C)n2)c(O)c1,50.1 µM (active)
20,COC(=O)c1sccc1S(=O)(=O)N(CC(=O)Nc1ccc(C)c(F)c1)c1ccc(C)c(C)c1,inactive
21,CCC1=Nc2cc(C(=O)NCC(C)c3ccccc3)ccc2Sc2ccc(C)cc21 (stereo not given),inactive
22,Cc1ccc(NC(=O)c2ccc(CN3CC(=O)N4CCCCC4C3=O)cc2)c(Cl)c1 (stereo not given),inactive

row,Structure (SMILES),Potency
1,CCOc1ccc(C2c3[nH]c4ccccc4c3CCN2Cc2cccn2-c2ncccn2)cc1 (stereo not given),44.7 µM (active)
2,Cc1ccc(Cl)cc1NC(=O)CCS(=O)(=O)c1ccc(Br)s1,inactive
3,CCOc1ccc(S(=O)(=O)N(CC(=O)NCCSCc2ccc(C)cc2)c2ccccc2)cc1,inactive
4,COc1ccc(CN2CCN(C(=O)CCC(=O)Nc3nnc(C(C)C)s3)CC2)cc1F,inactive
5,COc1ccc(CCN=C2SCC(=O)N2Cc2ccccc2)cc1OC,inactive
6,Cc1ccc2oc3c(c(=O)c2c1)C(c1ccc([N+](=O)[O-])cc1)N(CCCN1CCOCC1)C3=O (stereo not given),inactive
7,CC(=O)Nc1ccc(NC(=O)COc2ccc(S(=O)(=O)NC(C)c3ccccc3)cc2)cc1 (stereo not given),inactive
8,O=C(CC(NCc1cccnc1)C(=O)O)Nc1ccc(O)cc1 (stereo not given),25.1 µM (active)
9,COc1ccc(-c2nc3sc(CCNS(=O)(=O)c4ccc(F)c(C)c4)c(C)n3n2)cc1,inactive
10,COc1ccccc1-n1c(SCC(=O)Nc2cccc(C(=O)O)c2)nnc1-c1ccccc1O,inactive
11,O=C(Nc1nnc(C2=COCCO2)o1)c1ccc([N+](=O)[O-])s1,56.2 µM (active)
12,CCOC(=O)c1cc2c(=O)n3ccccc3nc2n(CC2CCCO2)c1=NC(=O)c1ccccc1F (stereo not given),inactive
13,COc1ccc(C)cc1N(C)C(=O)c1c(C)oc2ncnc(N3CCOCC3)c12,inactive
14,COc1ccc(-c2nn3c(=O)cc(CN4CCN(C(=O)c5ccc(OC)c(OC)c5)CC4)nc3s2)cc1,inactive
15,Cc1c(C)n(Cc2ccc(Cl)cc2)c2ccc(C(=O)NCCCN3CCOCC3)cc12,89.1 µM (active)
16,Cc1ccc(C)c(Cn2c(CCCNC(=O)C3CCCCC3)nc3ccccc32)c1,inactive
17,CCOC(=O)C1=C(CN2CCc3ccccc32)NC(=O)NC1c1cc(C)ccc1C (stereo not given),inactive
18,COc1cc(/C=N\Nc2nc(-c3cccs3)c(NC(C)=O)s2)ccc1O,25.1 µM (active)
19,CC(=O)N1CC[n+]2c(-c3ccc([N+](=O)[O-])cc3)csc21,7.94 µM (active)
20,Cc1oc2ncnc(N3CCOCC3)c2c1C(=O)NCCc1ccccc1,inactive
21,CCOC(=O)c1ccccc1NC(=O)c1nn(-c2ccc(OC)c(Cl)c2)c(=O)c2c1c1ccccc1n2C,inactive
